Most compounds without a hit are left out; they make up all but 19% or so of the library.
HepG2 viability: HepG2 cytotoxicity, counter-screen for TGF-b inhibitors | HepG2 CAGA-GFP viability, ATP luminescence, 18 h | 0.76% of 410,000 active | Potency, µM (highest dose often 46.1 µM), for the others: top-dose activity change, negative = cytotoxicity, usual class: cytotoxic | AID 588856; note: potency is the fitted concentration of half-maximal effect
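HepG2 CAGA-GFP cells (1000/well, DMEM with 1% FBS) received compound, then TGF-beta at 500 pg/mL final, and were incubated 18 hours at 37 degrees C. Viability was read by CellTiter-Glo luminescence. Media-only wells were set as complete cell-killing and DMSO as no toxicity.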
TDP1 inh: inhibitors of human tyrosyl-DNA phosphodiesterase TDP1 | recombinant TDP1, AlphaScreen DNA substrate cleavage | Potency, µM (doses to about 130 µM), for the others: at the highest dose activity change, negative = inhibition, actives largely listed as inhibitors | 0.28% of 350,000 active; note: potency is the fitted concentration of half-maximal effect; % is set by controls: 0 for no effect and ±100 for the full control effect; nearly all actives have a fitted effect of over 40% in size
Target sequence (Q9NUW8 whole entry, looked up): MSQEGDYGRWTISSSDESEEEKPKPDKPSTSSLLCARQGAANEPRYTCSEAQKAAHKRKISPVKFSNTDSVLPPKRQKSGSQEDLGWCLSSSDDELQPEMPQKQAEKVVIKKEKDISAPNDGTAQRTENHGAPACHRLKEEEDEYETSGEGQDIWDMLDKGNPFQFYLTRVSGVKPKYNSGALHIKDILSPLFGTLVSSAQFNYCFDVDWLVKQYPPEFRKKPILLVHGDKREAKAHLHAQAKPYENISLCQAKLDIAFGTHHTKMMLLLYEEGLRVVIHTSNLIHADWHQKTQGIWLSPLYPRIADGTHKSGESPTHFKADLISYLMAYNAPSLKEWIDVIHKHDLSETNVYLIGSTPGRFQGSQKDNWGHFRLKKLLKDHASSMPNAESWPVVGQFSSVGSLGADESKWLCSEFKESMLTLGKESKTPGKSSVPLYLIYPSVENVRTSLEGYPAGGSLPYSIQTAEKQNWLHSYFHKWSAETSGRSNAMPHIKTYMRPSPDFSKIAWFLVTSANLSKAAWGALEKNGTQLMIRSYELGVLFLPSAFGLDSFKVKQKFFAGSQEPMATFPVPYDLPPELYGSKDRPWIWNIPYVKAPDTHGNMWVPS
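Here, a 5' biotin and 3' phosphotyrosine-FITC DNA oligonucleotide reports Tdp1 activity: intact substrate bridges AlphaScreen beads, while cleavage leaves a 3' phosphate and drops signal. All incubations at room temperature.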
TGFb inhibitor: blocks TGF-b signaling; Potency, µM (titrated, usually from 46.1 µM), without a hit: at the highest dose activity, negative = inhibition, usual class: inhibitors; HepG2 CAGA-GFP TGF-b/SMAD3 reporter, GFP fluorescence, 18 h; TGF-beta stimulated, 500 pg/mL final; 1.2% of 410,000 active; note: potency is the fitted concentration of half-maximal effect; % is set by controls: 0 for no effect and ±100 for the full control effect; nearly all actives have a fitted effect of over 65% in size
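Smad-responsive CAGA-GFP expression was quantified in HEPG2 cells exposed to compounds and 500 pg/mL final TGF-beta for 18 h at 37 degrees C; unstimulated wells defined full inhibition.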
IL-1B inflam inh: inhibitors of inflammasome signaling (IL-1 beta secretion) | THP-1 LPS/ATP IL-1B secretion, AlphaLISA, 16 h; hits give low values | activity change, % at 57.5 µM | 4.7% of 360,000 active; in the data active = activity change below about -50%; inconclusive = mostly about -30% to -49%; note: % is set by controls: 0 for no effect and ±100 for the full control effect
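Secreted IL-1B measured by AlphaLISA bead assay after 16 h compound exposure of THP-1 cells; compounds (final up to 57.5 uM) added 1 h before LPS (250 ng/mL) and ATP (1.25 mM) stimulation; lower signal means less secretion.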
DT40 TDP1 no CPT: qHTS for Inhibitors of human tyrosyl-DNA phosphodiesterase 1 (TDP1): qHTS in cells in absence of CPT; DT40 Tdp1-/- hTDP1 cells, no CPT, ATP luminescence, 48 h; Potency, µM (titrated, usually from 46.2 µM), without a hit: at the highest dose activity change, negative = growth inhibition, actives largely listed as inhibitors; 15% of 420,000 active; AID 686978, 2013; note: potency is the fitted concentration of half-maximal effect; % is set by controls: 0 for no effect and ±100 for the full control effect; nearly all actives have a fitted effect of over 55% in size
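A cellular qHTS used chicken DT40 cells lacking endogenous Tdp1 but carrying stably transfected human TDP1. Compounds were applied without camptothecin, and cell growth kinetics were judged by ATP-dependent luminescence after ≥48 hr.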
TDP1 cell CPT: growth inhibition of DT40 Tdp1-/-;hTDP1 cells with camptothecin (screen for TDP1 inhibitors); chicken DT40 Tdp1-/-;hTDP1 cells + 20 nM CPT, ATP luminescence, 48 h; Potency, µM (series often up to 46.2 µM), for the others: top-dose activity change, negative = growth inhibition, actives largely listed as inhibitors; 12% of 420,000 active; AID 686979; note: potency is the fitted concentration of half-maximal effect; % is set by controls: 0 for no effect and ±100 for the full control effect; nearly all actives have a fitted effect of over 55% in size
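Cell growth measured by CellTiter-Glo luminescence after a minimum 48 h, 37 C compound exposure with 20 nM CPT in Tdp1-knockout DT40 cells stably expressing hTDP1, seeded 400/well; qHTS titration format.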
* = called active by the depositor; i = inactive; ? = inconclusive; · = no result shown. Unless noted, calls come from the whole dose curve; as a rule, active = well fitted curve in the direction sought with a large enough effect; inconclusive = small, poorly fitted or top-dose-only effect, or another doubt; inactive = no such curve, though single readings can be large; an effect the other way counts as inactive or inconclusive.

SMILES	HepG2 viability	TDP1 inh	TGFb inhibitor	IL-1B inflam inh	DT40 TDP1 no CPT	TDP1 cell CPT
COc1ccc(-c2cn(-c3ccc(OC)cc3)c3[n+]2-c2ccccc2CC3)cc1	-22%	3%	?	-59*	0.21µM*	0.26µM*
Cc1cccc(NC(=O)C(Cc2ccccc2)N2Cc3ccccc3C2=O)c1C (centres undefined)	-9%	6%	-1%	·	-6%	?
Cc1ccc(C2NC(=O)CCC2[N+](=O)[O-])cc1 (centres undefined)	-14%	2%	-17%	-12	?	18µM*
COc1ccc(CN2CCN(Cc3cccc(OC)c3)C(CCO)C2)cc1 (centres undefined)	15%	3%	19%	1	?	-4%
CN(Cc1ccc(Cl)cc1Cl)C(=O)CNC(=O)c1ccc2c(c1)OCO2	-15%	·	3%	-7	-25%	-2%
COc1cc(-c2nc3c[n+](CC(=O)c4ccccc4)ccc3n2C)cc(OC)c1OC	-4%	-8%	-11%	5	-2%	4%
Cc1noc(/C=C/c2ccco2)c1S(=O)(=O)N1CCC(C(=O)Nc2ccc(F)c(Cl)c2)CC1	-10%	-7%	2.5µM*	·	4.6µM*	5.2µM*
C=CCc1cc(Cl)ccc1OCCCn1ccnc1	-25%	8%	-12%	21	21µM*	?
Cc1ccc2c(CC(=O)NCc3ccccc3)coc2c1C	-15%	6%	-12%	·	3.3µM*	4.1µM*
Cc1ccc(O)c(/C=N/NC(=O)Cc2ccc(Cl)cc2)c1	-43%	·	?	95	?	?
CC(C)(C)OC(=O)NCCC(=O)N/N=C/c1ccc2ncccc2c1	-4%	1%	-4%	6	?	2%
Cc1cc2nc(-c3ccc(F)cc3)c(CC3CCCCC3)n2c(C)c1Br	·	·	·	36	21µM*	?
CCC(=O)N1c2ccccc2CC1C(=O)N1CCN(c2cccc(Cl)c2)CC1 (centres undefined)	1%	9%	10%	·	-27%	?
COc1ccccc1/C=C1\SC(=S)N(CCC(=O)NCCCN2CCOCC2)C1=O	-162%	-1%	-17%	-20	?	-4%
COc1cccc2sc(N(CCN(C)C)C(=O)c3ccc4c(c3)CCCC4)nc12	-39%	12%	-26%	i	?	?
COc1ccc(NC(=O)C2(C)Cc3c(-c4ccc(C(N)=O)cc4)ccnc3O2)cn1 (centres undefined)	-1%	·	35%	-21	?	?
COc1ccc(Cl)cc1NC(=O)Cn1c(=O)oc2ccccc21	0%	·	-20%	28	?	8%
Cc1nnc(NC(=O)c2ccc(S(=O)(=O)N3CCCCCC3)cc2)o1	-37%	6%	2%	-4	?	-23%
Cc1c(Cl)cccc1N/C(SCC(=O)N1CCCCCC1)=C(/C#N)c1nc2ccccc2s1	-2%	7%	-6%	-94*	12µM*	12µM*
CC(=O)Nc1nc2cc(C(N)=O)ccc2s1	-12%	0%	-8%	?	-11%	8%
CC(C)c1nnc(NC(=O)CCC(=O)NC2CCCc3ccccc32)s1 (centres undefined)	-5%	3%	0%	44	15µM*	?
O=C(Nc1ccn(CCCN2CCN(Cc3ccc(F)cc3)CC2)c(=O)n1)OCc1ccccc1	-23%	·	-7%	-10	15µM*	21µM*
Cc1ccc(S(=O)(=O)N2C[C@H]3N(C(=O)OC(C)C)N(C(=O)OC(C)C)C[C@H](OC(=O)NCc4ccco4)[C@@]3(O)C2)cc1	1%	·	9%	-2	23µM*	?

Screening results from PubChem.
